SMILES strings stand for the structures. Records with an inconclusive call do not appear. Activity calls are given as the source filed them. The calls were made as follows, unless noted: active = hit-call score of the fitted dose curve at least 0.9, where 1 is the maximum; inactive = score below 0.9.

A word on the AC50: it is the concentration at which the activity in the assay is half-maximal.

A short description of experiment [1]: ATG_PBREM_CIS: Attagene CIS-FACTORIAL HepG2 Assay for human Phenobarbital-responsive Enhancer Module (PBREM) (AID 2282955). Particulars: HepG2 PBREM cis-reporter, Attagene multiplexed transcription; actives raise or lower the signal. In a few lines:
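HepG2 cells transiently transfected with multiple cis-regulated reporter transcription units; endogenous factor activity at the PBREM element measured as reporter mRNA 24 h after dosing, via RT-PCR and capillary electrophoresis of fluorescent fragments; bidirectional fitting versus DMSO.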

Experiment [2] deals with Paired box protein Pax-6 (Homo sapiens) (UniProt P26367). Kind of experiment: ATG_Pax6_CIS: Attagene CIS-FACTORIAL HepG2 Assay for human Paired Box 6 (PAX6) (AID 2282956). To be noted: HepG2 CIS-FACTORIAL PAX6 reporter transcription, RNA readout; actives raise or lower the signal. Summed up: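 Read-out is reporter transcript level, measured by RT-PCR with fluorescent primer extension and capillary electrophoresis after 24 h dosing of transfected HepG2 cells. Activity in either direction fitted relative to DMSO control.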

The nature of experiment [3]: ATG_PXRE_CIS: Attagene CIS-FACTORIAL HepG2 Assay for human Pregnane X Receptor Element (PXRE) (AID 2282957). To be noted: HepG2 Attagene CIS-FACTORIAL PXRE reporter, mRNA; actives raise or lower the signal. Summed up:
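Endogenous transcription factor activity in HepG2 was gauged through induction of reporter mRNA driven by a cis-regulating promoter element, sampled 24 h post-treatment. Activity was fitted in both directions against DMSO negative control.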

Experiment [4] is described as follows: ATG_PPRE_CIS: Attagene CIS-FACTORIAL HepG2 Assay for human Peroxisome Proliferator-activated Response Element (PPRE) (AID 2282958). To be noted: HepG2 PPRE cis-element reporter, Attagene transcription factor profiling; actives raise or lower the signal. In a few lines: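 HepG2 cells transiently transfected with multiplexed cis-element reporter units measure endogenous transcription factor activity. After 24 h compound exposure, reporter mRNA is quantified by RT-PCR, 6-FAM labeling, HpaI digestion and capillary electrophoresis; bidirectional fits are made against DMSO baseline.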

Experiment [5] can be described thus: ATG_Sox_CIS: Attagene CIS-FACTORIAL HepG2 Assay for human SRY-box transcription factor (SOX) (AID 2282960). To be noted: HepG2 Attagene cis-factorial SOX reporter, mRNA; actives raise or lower the signal. Summed up: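 HepG2 cells transiently transfected with cis-element-driven multiple reporter transcription units, dosed 24 h; reporter mRNA measured by RT-PCR, FAM labelling, HpaI digestion and capillary electrophoresis. Bidirectional fit versus DMSO baseline.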

For experiment [6], the target named is Transcription factor Sp1 (Homo sapiens) (UniProt P08047). Kind of experiment: ATG_Sp1_CIS: Attagene CIS-FACTORIAL HepG2 Assay for human Specificity Protein 1 (Sp1) (AID 2282961). Particulars: HepG2 Sp1 cis-reporter transcription, actives raise or lower the signal. Summed up:
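HepG2 cells transiently transfected with multiple reporter transcription units driven by cis-regulatory elements; Sp1-responsive reporter mRNA measured 24 h after dosing by RT-PCR and capillary electrophoresis fluorescence, fitted bidirectionally against DMSO baseline.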

Experiment [7] can be described thus: ATG_SREBP_CIS: Attagene CIS-FACTORIAL HepG2 Assay for human Sterol Regulatory Element Binding (SREBP) (AID 2282962). Particulars: HepG2 Attagene cis-factorial SREBP reporter, mRNA; actives raise or lower the signal. Summed up: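 Endogenous SREBP activity read as cis-element-driven reporter transcript in transiently transfected HepG2, 24 h post-dosing; quantified via RT-PCR plus capillary electrophoresis of fluorescent fragments. Gain or loss of signal fitted relative to DMSO baseline.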

Experiment [8] addresses Signal transducer and activator of transcription 3 (Homo sapiens) (UniProt P40763). Kind of experiment: ATG_STAT3_CIS: Attagene CIS-FACTORIAL HepG2 Assay for human Signal Transducer and Activator of Transcription 3 (STAT3) (AID 2282963). Particulars: HepG2, Attagene cis-factorial STAT3 reporter transcription; actives raise or lower the signal. In a few lines: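 Readout is reporter transcript quantified by RT-PCR and capillary electrophoresis, with 6-FAM primer extension and HpaI digestion. Total RNA is taken 24 h after dosing transiently transfected HepG2 carrying cis-regulated reporter units. Bidirectional fit against DMSO.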

A short description of experiment [9]: ATG_TA_CIS: Attagene CIS-FACTORIAL HepG2 Assay for human TA Basal Promoter (AID 2282964). To be noted: HepG2 Attagene CIS-factorial TA basal promoter reporter; actives raise or lower the signal. In a few lines:
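Read-out: fluorescent reporter-transcript fragments resolved by capillary electrophoresis after RT-PCR and HpaI digestion. Source: HepG2 cells carrying transiently transfected multi-reporter cis constructs, treated 24 h. Endpoint fitted bidirectionally relative to DMSO.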

Experiment [10] in a line: ATG_TCF_b_cat_CIS: Attagene CIS-FACTORIAL HepG2 Assay for human T-Cell-Factor with beta-catenin (TCF/b-cat) (AID 2282965). Particulars: HepG2 TCF/beta-catenin cis-reporter transcription, actives raise or lower the signal. In a few lines: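 Measured: reporter mRNA in HepG2 transiently transfected with cis-promoter reporter units, 24 h after chemical addition. Fitting was bidirectional, DMSO as negative control.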

Experiment [11] can be described thus: ATG_TAL_CIS: Attagene CIS-FACTORIAL HepG2 Assay for human TAL Basal Promoter (AID 2282966).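 Also: background control endpoint measuring basal TAL promoter reporter mRNA not a specific factor.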 To be noted: HepG2 Attagene cis-factorial TAL promoter reporter; actives raise or lower the signal. In a few lines:
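Endogenous transcription-factor activity is sensed in HepG2 cells through transfected cis-promoter reporter constructs. After 24 h dosing, reporter transcripts are quantified by RT-PCR and capillary electrophoresis. Gain or loss of signal is fitted relative to DMSO.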

Experiment [12] in a line: ATG_TGFb_CIS: Attagene CIS-FACTORIAL HepG2 Assay for human Transforming Growth Factor (TGF) (AID 2282967). Particulars: HepG2 Attagene CIS TGFb reporter, mRNA transcription; actives raise or lower the signal. In a few lines: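 Transient MRTU transfection of HepG2 (FuGene 6). Dose 24 h. TriZol RNA, oligo(dT) RT, PCR, 6-FAM primer extension, HpaI cut, CE. Bidirectional fit, DMSO = baseline.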

A short description of experiment [13]: ATG_VDRE_CIS: Attagene CIS-FACTORIAL HepG2 Assay for human Vitamin D Receptor Element (VDRE) (AID 2282968). To be noted: HepG2 VDRE cis-reporter transcription, actives raise or lower the signal. Summed up: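 Readout is VDRE-driven reporter mRNA reflecting endogenous factor activity in human HepG2 cells, sampled 24 h post-dose. Quantification used labelled RT-PCR products separated by capillary electrophoresis; bidirectional analysis relative to DMSO.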

For experiment [14], the target named is Estrogen receptor (Homo sapiens) (UniProt P03372). The experiment can be described thus: ATG_ERa_TRANS: Attagene TRANS-FACTORIAL HepG2 Assay for human Estrogen Receptor alpha (ERa) (AID 2282970; active = hit-call score of the fitted dose curve at least 0.9, where 1 is the maximum). Particulars: HepG2 Attagene TRANS ERa GAL4 reporter, mRNA. In a few lines: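 Transfected HepG2 cells carrying GAL4-UAS-driven reporter units were dosed for 24 hours. Total RNA was reverse-transcribed, reporter sequences PCR-amplified, FAM-labelled, HpaI-digested and resolved by capillary electrophoresis. Increases over DMSO control defined activity.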

The target in experiment [15] is Steroid hormone receptor ERR1 (Homo sapiens) (UniProt P11474). Kind of experiment: ATG_ERRa_TRANS: Attagene TRANS-FACTORIAL HepG2 Assay for human Estrogen-Related Receptor alpha (ERRa) (AID 2282971; active = hit-call score of the fitted dose curve at least 0.9, where 1 is the maximum). To be noted: HepG2 Attagene TRANS reporter, ERRa transactivation. In a few lines: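 HepG2 cells were transiently transfected with multiple GAL4-UAS reporter units, then dosed with compound for 24 h. Total RNA was reverse-transcribed, reporter cDNA PCR-amplified and fluorescently labelled, and fragments resolved by capillary electrophoresis; induction was compared with DMSO.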

Experiment [16] has as its target X-box-binding protein 1 (Homo sapiens) (UniProt P17861). Kind of experiment: ATG_Xbp1_CIS: Attagene CIS-FACTORIAL HepG2 Assay for human X-box Binding Protein 1 (XBP1) (AID 2282972). Particulars: HepG2 XBP1 cis-element reporter, Attagene multiplex; actives raise or lower the signal. In a few lines: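 Reporter transcripts were quantified by RT-PCR with fluorescent primer extension and capillary electrophoresis after 24 h chemical exposure. Cells: transiently transfected HepG2 carrying cis-regulated reporter constructs; data fitted bidirectionally relative to DMSO.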

A short description of experiment [17]: ATG_M_19_TRANS: Attagene TRANS-FACTORIAL HepG2 Assay for M19 Transcription Factor (Internal Marker) (AID 2282974; active = hit-call score of the fitted dose curve at least 0.9, where 1 is the maximum). Particulars: HepG2 Attagene TRANS-FACTORIAL M19 internal marker reporter. In a few lines:
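HepG2 cells transiently transfected with multiple GAL4-UAS reporter transcription units were exposed to chemicals for 24 h. Reporter mRNA was read by RT-PCR, 6-FAM primer extension, HpaI digestion and capillary electrophoresis; gain of signal fitted relative to DMSO.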

The nature of experiment [18]: ATG_GAL4_TRANS: Attagene TRANS-FACTORIAL HepG2 Assay for GAL4 (Internal Marker) (AID 2282976; active = hit-call score of the fitted dose curve at least 0.9, where 1 is the maximum). Particulars: HepG2 Attagene TRANS GAL4 internal marker reporter. In a few lines: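 Fluorescence from capillary electrophoresis of labelled RT-PCR products quantifies reporter mRNA induction after 24 h dosing of HepG2 cells carrying transfected GAL4-UAS reporter transcription units. Vehicle DMSO serves as baseline.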

Experiment [19] is described as follows: ATG_RORE_CIS: Attagene CIS-FACTORIAL HepG2 Assay for human RAR-related Orphan Receptor Element (RORE) (AID 2282959). To be noted: HepG2 Attagene cis-factorial RORE reporter, mRNA; actives raise or lower the signal. Summed up:
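HepG2 cells transiently transfected with multiple cis-element reporter transcription units, exposed to chemical for 24 h. Reporter mRNA quantified by RT-PCR, 6-FAM primer-extension labeling, HpaI digestion and capillary electrophoresis; bidirectional fit versus DMSO baseline.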

In experiment [20] the target is Nuclear receptor subfamily 1 group I member 3 (Homo sapiens) (UniProt Q14994). The experiment can be described thus: ATG_CAR_TRANS: Attagene TRANS-FACTORIAL HepG2 Assay for human Constitutive Androstane Receptor (CAR) (AID 2282969; active = hit-call score of the fitted dose curve at least 0.9, where 1 is the maximum;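 also: activators raise reporter mRNA above DMSO so AC50 marks induction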). To be noted: HepG2 Attagene TRANS-FACTORIAL CAR reporter. In a few lines: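 Signal is reporter mRNA induction relative to DMSO, measured 24 h after dosing by RT-PCR with fluorescent primer extension and capillary electrophoresis. Human HepG2 liver cells carried transiently transfected chimeric NR-Gal4/GAL4-UAS reporter constructs.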
Nuclear receptor subfamily 1 group I member 3 (Homo sapiens), sequence (Q14994 whole entry, looked up, the tested form may be a part): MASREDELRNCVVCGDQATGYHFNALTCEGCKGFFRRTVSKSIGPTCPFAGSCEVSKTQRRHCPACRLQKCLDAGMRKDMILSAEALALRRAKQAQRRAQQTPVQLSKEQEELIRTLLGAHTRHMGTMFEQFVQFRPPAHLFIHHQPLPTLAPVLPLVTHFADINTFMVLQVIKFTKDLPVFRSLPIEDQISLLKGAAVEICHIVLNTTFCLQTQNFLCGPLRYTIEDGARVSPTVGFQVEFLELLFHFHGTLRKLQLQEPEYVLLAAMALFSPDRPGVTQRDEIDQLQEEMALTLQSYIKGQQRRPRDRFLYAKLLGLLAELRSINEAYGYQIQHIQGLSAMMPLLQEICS

X-box-binding protein 1 (Homo sapiens), sequence (P17861 whole entry, looked up): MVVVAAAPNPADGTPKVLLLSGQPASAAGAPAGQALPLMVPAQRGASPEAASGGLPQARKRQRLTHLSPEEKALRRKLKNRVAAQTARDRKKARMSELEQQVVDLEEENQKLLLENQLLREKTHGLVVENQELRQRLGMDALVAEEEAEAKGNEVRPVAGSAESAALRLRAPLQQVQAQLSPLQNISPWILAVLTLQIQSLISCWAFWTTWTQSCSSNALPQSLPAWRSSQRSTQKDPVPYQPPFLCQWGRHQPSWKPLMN
Steroid hormone receptor ERR1 (Homo sapiens), sequence (P11474 whole entry, looked up, the tested form may be a part): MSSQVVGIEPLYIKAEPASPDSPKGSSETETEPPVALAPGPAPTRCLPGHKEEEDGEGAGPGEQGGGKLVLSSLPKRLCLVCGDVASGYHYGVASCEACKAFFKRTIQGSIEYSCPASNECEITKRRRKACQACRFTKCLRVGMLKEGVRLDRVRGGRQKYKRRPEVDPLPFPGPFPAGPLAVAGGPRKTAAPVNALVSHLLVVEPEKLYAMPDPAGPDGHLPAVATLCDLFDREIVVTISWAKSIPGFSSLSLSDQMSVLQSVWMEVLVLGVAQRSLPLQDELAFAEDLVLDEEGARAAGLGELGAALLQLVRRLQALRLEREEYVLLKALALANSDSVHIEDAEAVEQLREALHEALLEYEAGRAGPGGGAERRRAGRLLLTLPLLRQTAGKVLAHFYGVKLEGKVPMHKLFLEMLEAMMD
Signal transducer and activator of transcription 3 (Homo sapiens), sequence (P40763 whole entry, looked up): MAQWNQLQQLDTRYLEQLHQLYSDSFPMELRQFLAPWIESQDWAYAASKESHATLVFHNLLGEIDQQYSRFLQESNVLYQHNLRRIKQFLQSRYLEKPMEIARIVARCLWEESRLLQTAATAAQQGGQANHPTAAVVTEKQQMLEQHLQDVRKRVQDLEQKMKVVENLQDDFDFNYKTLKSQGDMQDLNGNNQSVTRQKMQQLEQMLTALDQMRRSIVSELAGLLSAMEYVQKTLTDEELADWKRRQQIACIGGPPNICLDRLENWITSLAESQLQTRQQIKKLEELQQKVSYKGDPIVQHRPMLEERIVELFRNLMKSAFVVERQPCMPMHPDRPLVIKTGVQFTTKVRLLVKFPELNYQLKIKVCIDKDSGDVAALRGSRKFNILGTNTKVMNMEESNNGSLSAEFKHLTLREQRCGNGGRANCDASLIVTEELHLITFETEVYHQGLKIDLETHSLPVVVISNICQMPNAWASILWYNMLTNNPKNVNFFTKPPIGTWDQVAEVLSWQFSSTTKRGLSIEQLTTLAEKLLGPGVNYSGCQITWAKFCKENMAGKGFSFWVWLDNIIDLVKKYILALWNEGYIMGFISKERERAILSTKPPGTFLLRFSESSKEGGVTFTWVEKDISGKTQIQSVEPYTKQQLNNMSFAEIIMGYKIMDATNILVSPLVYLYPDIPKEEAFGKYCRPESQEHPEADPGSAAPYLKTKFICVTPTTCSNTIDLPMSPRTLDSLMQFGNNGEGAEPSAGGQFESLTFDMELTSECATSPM
Estrogen receptor (Homo sapiens), sequence (P03372 whole entry, looked up, the tested form may be a part): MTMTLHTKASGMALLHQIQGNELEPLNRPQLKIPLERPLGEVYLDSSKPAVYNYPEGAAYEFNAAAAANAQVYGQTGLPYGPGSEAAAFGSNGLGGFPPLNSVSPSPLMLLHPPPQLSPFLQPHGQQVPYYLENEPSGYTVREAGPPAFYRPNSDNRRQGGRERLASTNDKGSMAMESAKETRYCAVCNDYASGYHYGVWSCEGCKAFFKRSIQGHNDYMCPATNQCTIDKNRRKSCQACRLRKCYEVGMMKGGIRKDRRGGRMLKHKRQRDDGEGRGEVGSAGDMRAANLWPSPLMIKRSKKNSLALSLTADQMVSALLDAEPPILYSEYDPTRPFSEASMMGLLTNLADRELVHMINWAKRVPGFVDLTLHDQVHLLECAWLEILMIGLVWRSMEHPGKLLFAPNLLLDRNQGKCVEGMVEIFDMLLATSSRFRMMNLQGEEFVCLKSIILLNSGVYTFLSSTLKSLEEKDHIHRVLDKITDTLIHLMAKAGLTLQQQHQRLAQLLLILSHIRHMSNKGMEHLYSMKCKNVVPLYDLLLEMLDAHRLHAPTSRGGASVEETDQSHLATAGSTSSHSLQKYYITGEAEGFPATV
Transcription factor Sp1 (Homo sapiens), sequence (P08047 whole entry, looked up): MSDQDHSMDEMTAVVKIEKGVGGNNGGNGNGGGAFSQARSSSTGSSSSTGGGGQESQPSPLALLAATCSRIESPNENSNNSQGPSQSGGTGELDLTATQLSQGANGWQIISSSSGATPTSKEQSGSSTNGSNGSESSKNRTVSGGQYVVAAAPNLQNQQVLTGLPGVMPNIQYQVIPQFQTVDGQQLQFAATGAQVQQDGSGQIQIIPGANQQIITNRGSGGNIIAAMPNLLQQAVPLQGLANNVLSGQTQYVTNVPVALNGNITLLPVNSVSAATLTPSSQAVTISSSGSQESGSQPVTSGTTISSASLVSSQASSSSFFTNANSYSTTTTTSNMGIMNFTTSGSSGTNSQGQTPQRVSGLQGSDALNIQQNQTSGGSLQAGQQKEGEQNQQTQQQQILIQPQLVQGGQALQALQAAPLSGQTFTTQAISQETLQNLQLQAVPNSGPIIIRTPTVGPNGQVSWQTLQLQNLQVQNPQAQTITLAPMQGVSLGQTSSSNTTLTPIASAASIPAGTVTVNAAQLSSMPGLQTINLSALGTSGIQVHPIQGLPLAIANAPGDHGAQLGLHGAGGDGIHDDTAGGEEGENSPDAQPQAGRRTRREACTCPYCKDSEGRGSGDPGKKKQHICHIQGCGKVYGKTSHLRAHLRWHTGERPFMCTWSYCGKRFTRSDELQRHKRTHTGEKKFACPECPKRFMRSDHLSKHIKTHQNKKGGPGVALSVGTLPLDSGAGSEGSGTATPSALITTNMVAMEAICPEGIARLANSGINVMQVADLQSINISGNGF
Paired box protein Pax-6 (Homo sapiens), sequence (P26367 whole entry, looked up): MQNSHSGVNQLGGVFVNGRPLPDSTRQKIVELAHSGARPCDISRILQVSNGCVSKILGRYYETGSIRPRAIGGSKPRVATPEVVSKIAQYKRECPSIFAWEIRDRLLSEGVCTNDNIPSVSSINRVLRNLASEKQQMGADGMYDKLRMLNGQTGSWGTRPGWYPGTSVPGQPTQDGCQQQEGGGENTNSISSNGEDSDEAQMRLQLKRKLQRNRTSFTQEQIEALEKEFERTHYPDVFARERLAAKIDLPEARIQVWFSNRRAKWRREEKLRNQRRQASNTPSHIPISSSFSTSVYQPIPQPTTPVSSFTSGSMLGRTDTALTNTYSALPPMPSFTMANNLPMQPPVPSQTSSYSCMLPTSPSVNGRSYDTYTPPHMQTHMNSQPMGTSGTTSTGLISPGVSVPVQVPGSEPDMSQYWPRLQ

Take `CC(C)(CO)COC(=O)C(C)(C)CO`: the result in [1], in experiment [2], in experiment [3], in experiment [4], in experiment [5] and in experiment [6] was inactive. The outcome in experiment [7], in [8], in [9], in [10], in experiment [11] and in experiment [12] was inactive. Besides, the call in [13], in [14], in [15], in experiment [16], in [17] and in experiment [18] was inactive.
For the compound `Cc1c(O)cccc1O`, the outcome in [1], in experiment [2], in experiment [4], in experiment [19], in [5] and in experiment [6] was inactive. Also, the result in experiment [7], in experiment [9], in [10], in experiment [11], in experiment [12] and in experiment [13] was inactive. The compound was called inactive in [20], in experiment [16] and in experiment [18]. In addition, the figures for the AC50 in experiment [3] and in [14] were 127 µM (active) and 46.1 µM (active), respectively.
On to `Nc1ccc(O)c([N+](=O)[O-])c1`, for which the result in experiment [1], in [2], in [3], in experiment [4], in experiment [5] and in experiment [6] was inactive. For the same compound, the compound was classed as inactive in experiment [7], in experiment [8], in experiment [9], in experiment [10], in [11] and in [12]. Besides, the call in [13], in experiment [14] and in experiment [15] was inactive.
Turning to `CC/C=C\CCOC(=O)c1ccccc1O`, the outcome in [1], in [2], in experiment [3], in experiment [4], in experiment [19] and in experiment [5] was inactive. For the same compound, the outcome in experiment [6], in experiment [7], in experiment [9], in [10], in experiment [11] and in [12] was inactive. Also, the outcome in [13], in experiment [20], in experiment [14], in experiment [15], in experiment [16] and in experiment [17] was inactive. Moreover, in experiment [18], the call was inactive.
As for `C=CC(=O)NC(C)(C)C`, the outcome in experiment [1], in experiment [2], in experiment [19], in experiment [5], in experiment [6] and in [7] was inactive. The outcome in experiment [8], in [9], in experiment [10], in [11], in experiment [12] and in [13] was inactive. Further, the call in experiment [20], in experiment [14] and in experiment [16] was inactive. The AC50 in experiment [3] was 26.9 µM (active).
For the compound `CCCSSCCC`, the outcome in experiment [1], in experiment [2], in experiment [3], in experiment [19], in [5] and in experiment [6] was inactive. Also, the compound was called inactive in experiment [7], in experiment [8], in experiment [9], in [10], in [11] and in experiment [12]. Also, the compound was called inactive in [13], in [20], in experiment [14] and in [18].
Turning to `Cc1c(Cl)cccc1Cl`, the outcome in [1], in experiment [2], in experiment [3], in experiment [19], in experiment [5] and in experiment [6] was inactive. The outcome in [7], in experiment [8], in [9], in [10], in experiment [11] and in experiment [12] was inactive. For the same compound, the compound was classed as inactive in [13], in experiment [20], in experiment [14], in experiment [16] and in experiment [18].

The values are drawn from PubChem BioAssay (EPA / NIEHS).
